Here are results for eight sequences from article PMC7862700, “An all-to-all approach to the identification of sequence-specific readers for epigenetic DNA modifications on cytosine”.

Assay in all cases: DAPPL (digital affinity profiling via proximity ligation, sequencing); 10 mM Tris-HCl pH 7.5, 50 mM NaCl, 1 mM DTT, 4% glycerol, room temperature, 30 min; GST-TFs on glutathione beads, 16-mer random dsDNA library, 0.1% formaldehyde crosslink after washing; high values mean tight binding
What all share (details): protein: recombinant; tags: N-terminal GST; dsDNA, one strand shown

One experiment has as its target T1, ERF (Homo sapiens, UniProt P50548 1-548).
T1 sequence: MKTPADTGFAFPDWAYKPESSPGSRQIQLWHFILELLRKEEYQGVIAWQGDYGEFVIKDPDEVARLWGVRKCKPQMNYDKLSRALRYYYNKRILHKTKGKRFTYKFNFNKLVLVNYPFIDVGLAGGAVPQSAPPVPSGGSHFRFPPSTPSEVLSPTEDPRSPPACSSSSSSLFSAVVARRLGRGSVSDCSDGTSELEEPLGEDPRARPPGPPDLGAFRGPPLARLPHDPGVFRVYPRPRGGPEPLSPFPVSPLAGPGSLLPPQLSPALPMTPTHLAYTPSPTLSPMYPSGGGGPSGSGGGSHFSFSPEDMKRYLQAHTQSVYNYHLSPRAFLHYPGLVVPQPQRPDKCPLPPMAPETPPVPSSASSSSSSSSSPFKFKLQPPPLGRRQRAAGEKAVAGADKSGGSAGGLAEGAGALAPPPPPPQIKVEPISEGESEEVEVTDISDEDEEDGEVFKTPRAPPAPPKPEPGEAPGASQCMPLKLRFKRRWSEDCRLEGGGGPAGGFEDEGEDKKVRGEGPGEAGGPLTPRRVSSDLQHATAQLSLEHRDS
Summed up: (§1)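 Yeast served to express human transcription factors as GST fusions, which were then captured on glutathione beads and labelled with DNA barcodes. Pooled with a tag-only sample, they were incubated with 200 nmole of a 16-mer random double-stranded DNA library for 30 min at room temperature in Tris/NaCl/DTT/glycerol buffer, washed, crosslinked with 0.1% formaldehyde, ligated by proximity, amplified by PCR and sequenced. Dividing each hexamer's read frequency for a factor by its frequency for the tag-only sample gives the binding signal.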

The target of another experiment is T2, ETV3L (Homo sapiens, UniProt Q6ZN32 1-361).
T2 sequence: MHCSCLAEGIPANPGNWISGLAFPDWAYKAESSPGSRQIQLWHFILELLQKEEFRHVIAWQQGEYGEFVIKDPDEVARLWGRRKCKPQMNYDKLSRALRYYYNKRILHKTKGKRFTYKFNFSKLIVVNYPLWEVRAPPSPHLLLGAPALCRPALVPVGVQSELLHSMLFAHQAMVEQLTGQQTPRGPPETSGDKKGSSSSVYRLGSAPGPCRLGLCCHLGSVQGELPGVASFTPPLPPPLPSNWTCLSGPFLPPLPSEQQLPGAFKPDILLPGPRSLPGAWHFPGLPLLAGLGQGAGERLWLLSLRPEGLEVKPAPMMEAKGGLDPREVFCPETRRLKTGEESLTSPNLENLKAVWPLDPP
Summed up: as §1

In another experiment the target is T3, ETS2 (Homo sapiens, UniProt P15036 1-469).
T3 sequence: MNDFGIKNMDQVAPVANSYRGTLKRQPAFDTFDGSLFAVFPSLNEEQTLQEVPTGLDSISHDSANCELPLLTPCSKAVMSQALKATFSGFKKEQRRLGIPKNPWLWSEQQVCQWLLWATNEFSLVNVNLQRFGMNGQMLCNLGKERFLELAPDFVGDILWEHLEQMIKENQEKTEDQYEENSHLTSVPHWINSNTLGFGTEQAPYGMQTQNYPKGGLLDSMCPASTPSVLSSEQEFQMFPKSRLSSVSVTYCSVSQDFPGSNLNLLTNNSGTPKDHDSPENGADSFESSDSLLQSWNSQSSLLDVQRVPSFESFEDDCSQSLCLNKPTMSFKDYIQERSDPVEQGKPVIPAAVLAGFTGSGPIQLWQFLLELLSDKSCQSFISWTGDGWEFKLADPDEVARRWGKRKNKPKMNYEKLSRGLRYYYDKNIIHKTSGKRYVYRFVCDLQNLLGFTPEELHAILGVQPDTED
Summed up:
as §1

Another experiment deals with T4, SPDEF (Homo sapiens, UniProt O95238 1-335).
T4 sequence: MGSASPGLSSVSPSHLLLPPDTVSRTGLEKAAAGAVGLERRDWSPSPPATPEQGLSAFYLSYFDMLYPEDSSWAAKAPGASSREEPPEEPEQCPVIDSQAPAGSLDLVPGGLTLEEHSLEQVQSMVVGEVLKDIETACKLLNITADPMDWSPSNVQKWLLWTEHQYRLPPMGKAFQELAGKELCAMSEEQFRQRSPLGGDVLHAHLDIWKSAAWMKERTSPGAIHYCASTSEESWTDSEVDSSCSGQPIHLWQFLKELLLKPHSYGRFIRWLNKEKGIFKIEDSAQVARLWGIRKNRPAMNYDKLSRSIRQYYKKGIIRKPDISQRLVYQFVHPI
The method, boiled down:
as §1

A further experiment has as its target T5, ETV7 (Homo sapiens, UniProt Q9Y603 1-341).
T5 sequence: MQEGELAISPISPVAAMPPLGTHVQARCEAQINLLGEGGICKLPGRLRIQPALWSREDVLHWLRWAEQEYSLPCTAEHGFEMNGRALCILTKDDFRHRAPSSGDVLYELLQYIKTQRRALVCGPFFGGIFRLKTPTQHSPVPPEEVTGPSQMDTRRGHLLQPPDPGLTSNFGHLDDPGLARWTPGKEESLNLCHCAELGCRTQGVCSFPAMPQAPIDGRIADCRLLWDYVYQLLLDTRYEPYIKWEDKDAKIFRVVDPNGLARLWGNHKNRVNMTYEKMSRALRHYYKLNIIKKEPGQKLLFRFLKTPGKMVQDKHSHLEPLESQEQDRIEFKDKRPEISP
The method, boiled down: as §1

The target of a further experiment is T6, ELF5 (Homo sapiens, UniProt Q9UKW6-2 1-255).
T6 sequence: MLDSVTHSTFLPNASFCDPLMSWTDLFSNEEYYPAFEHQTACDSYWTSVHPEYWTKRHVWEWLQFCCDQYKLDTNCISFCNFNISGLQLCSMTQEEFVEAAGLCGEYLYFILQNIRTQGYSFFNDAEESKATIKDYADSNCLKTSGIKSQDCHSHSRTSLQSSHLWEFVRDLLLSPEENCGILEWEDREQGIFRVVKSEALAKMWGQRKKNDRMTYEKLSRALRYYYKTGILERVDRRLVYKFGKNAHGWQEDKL
Summed up: as §1

A further experiment deals with T7, ETV3 (Homo sapiens, UniProt P41162-2 1-143).
T7 sequence: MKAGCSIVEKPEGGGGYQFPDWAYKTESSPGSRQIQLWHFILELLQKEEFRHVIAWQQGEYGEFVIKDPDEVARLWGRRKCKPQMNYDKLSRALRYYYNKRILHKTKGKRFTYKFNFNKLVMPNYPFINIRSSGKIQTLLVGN
Summed up: as §1

A further experiment concerns the target ETV6 (Homo sapiens, UniProt P41212 1-452). The method, boiled down: as §1

Sequence of ETV6 (P41212 whole entry): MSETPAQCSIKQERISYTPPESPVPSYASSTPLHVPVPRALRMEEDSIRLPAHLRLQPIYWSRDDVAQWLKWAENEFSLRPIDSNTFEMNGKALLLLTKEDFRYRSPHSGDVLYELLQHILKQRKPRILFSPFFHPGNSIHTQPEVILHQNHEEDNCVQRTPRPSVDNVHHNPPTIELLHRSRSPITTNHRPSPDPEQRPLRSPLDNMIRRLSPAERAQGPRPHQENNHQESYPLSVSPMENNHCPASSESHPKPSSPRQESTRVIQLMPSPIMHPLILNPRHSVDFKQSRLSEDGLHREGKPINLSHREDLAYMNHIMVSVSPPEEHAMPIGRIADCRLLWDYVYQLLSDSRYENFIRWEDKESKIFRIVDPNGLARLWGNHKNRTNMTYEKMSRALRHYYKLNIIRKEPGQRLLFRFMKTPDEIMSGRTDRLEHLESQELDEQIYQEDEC

On to CTGACC, for which the binding signal in the experiment with ERF was 1.34 fold enrichment (6-mer frequency, TF over GST control); with ETV3L it was 1.27 fold enrichment (6-mer frequency, TF over GST control); with ETS2, 1.38 fold enrichment (6-mer frequency, TF over GST control); in the experiment with SPDEF it was 1.27 fold enrichment (6-mer frequency, TF over GST control); in the experiment with ETV7 it was 1.29 fold enrichment (6-mer frequency, TF over GST control); in the experiment with ELF5, 1.34 fold enrichment (6-mer frequency, TF over GST control). For the same sequence, the binding signal was 1.4 fold enrichment (6-mer frequency, TF over GST control) in the experiment with ETV3 and 1.32 fold enrichment (6-mer frequency, TF over GST control) in the experiment with ETV6.
Take GACCTG: the binding signal with ERF is 1.13 fold enrichment (6-mer frequency, TF over GST control); with ETV3L, 1.33 fold enrichment (6-mer frequency, TF over GST control); with ETS2 it was 1.19 fold enrichment (6-mer frequency, TF over GST control); with SPDEF, 1.12 fold enrichment (6-mer frequency, TF over GST control); in the experiment with ETV7, 1.17 fold enrichment (6-mer frequency, TF over GST control); with ELF5, 1.21 fold enrichment (6-mer frequency, TF over GST control). Besides, the binding signal in the experiment with ETV3 is 1.17 fold enrichment (6-mer frequency, TF over GST control); with ETV6, 1.14 fold enrichment (6-mer frequency, TF over GST control).
As to GTAACA, the binding signal is 1.1 fold enrichment (6-mer frequency, TF over GST control) with ERF; 1.07 fold enrichment (6-mer frequency, TF over GST control) in the experiment with ETV3L; 1.08 fold enrichment (6-mer frequency, TF over GST control) in the experiment with ETS2; 1.14 fold enrichment (6-mer frequency, TF over GST control) in the experiment with SPDEF; 1.08 fold enrichment (6-mer frequency, TF over GST control) in the experiment with ETV7; 1.1 fold enrichment (6-mer frequency, TF over GST control) with ELF5. Besides, the binding signal with ETV3 is 1.15 fold enrichment (6-mer frequency, TF over GST control); with ETV6 it was 1.09 fold enrichment (6-mer frequency, TF over GST control).
For the sequence ATTGCC, the binding signal with ERF was 1.15 fold enrichment (6-mer frequency, TF over GST control); with ETV3L, 1.34 fold enrichment (6-mer frequency, TF over GST control); in the experiment with ETS2 it was 1.25 fold enrichment (6-mer frequency, TF over GST control); in the experiment with SPDEF, 1.18 fold enrichment (6-mer frequency, TF over GST control); with ETV7, 1.22 fold enrichment (6-mer frequency, TF over GST control); with ELF5, 1.22 fold enrichment (6-mer frequency, TF over GST control). Besides, the binding signal in the experiment with ETV3 is 1.31 fold enrichment (6-mer frequency, TF over GST control); with ETV6 it was 1.26 fold enrichment (6-mer frequency, TF over GST control).
CTTTAA: the binding signal in the experiment with ERF is 1.32 fold enrichment (6-mer frequency, TF over GST control); with ETV3L, 1.34 fold enrichment (6-mer frequency, TF over GST control); in the experiment with ETS2, 1.33 fold enrichment (6-mer frequency, TF over GST control); with SPDEF, 1.28 fold enrichment (6-mer frequency, TF over GST control); in the experiment with ETV7, 1.2 fold enrichment (6-mer frequency, TF over GST control); with ELF5, 1.32 fold enrichment (6-mer frequency, TF over GST control). The binding signal in the experiment with ETV3 was 1.23 fold enrichment (6-mer frequency, TF over GST control); with ETV6, 1.23 fold enrichment (6-mer frequency, TF over GST control).
For the sequence ACTCGA, the binding signal was 1.33 fold enrichment (6-mer frequency, TF over GST control) with ERF; 1.3 fold enrichment (6-mer frequency, TF over GST control) in the experiment with ETV3L; 1.33 fold enrichment (6-mer frequency, TF over GST control) with ETS2; 1.29 fold enrichment (6-mer frequency, TF over GST control) with SPDEF; 1.28 fold enrichment (6-mer frequency, TF over GST control) with ETV7; 1.22 fold enrichment (6-mer frequency, TF over GST control) with ELF5. The binding signal with ETV3 is 1.27 fold enrichment (6-mer frequency, TF over GST control); in the experiment with ETV6 it was 1.27 fold enrichment (6-mer frequency, TF over GST control).
With ATTAGG, the binding signal with ERF was 1.26 fold enrichment (6-mer frequency, TF over GST control); in the experiment with ETV3L, 1.12 fold enrichment (6-mer frequency, TF over GST control); with ETS2 it was 1.06 fold enrichment (6-mer frequency, TF over GST control); with SPDEF, 1.11 fold enrichment (6-mer frequency, TF over GST control); with ETV7, 1.15 fold enrichment (6-mer frequency, TF over GST control); with ELF5, 1.12 fold enrichment (6-mer frequency, TF over GST control). For the same sequence, the binding signal with ETV3 is 1.06 fold enrichment (6-mer frequency, TF over GST control); with ETV6, 1.09 fold enrichment (6-mer frequency, TF over GST control).
TCAAAT: the binding signal in the experiment with ERF is 1.01 fold enrichment (6-mer frequency, TF over GST control); in the experiment with ETV3L, 1.13 fold enrichment (6-mer frequency, TF over GST control); in the experiment with ETS2, 1.09 fold enrichment (6-mer frequency, TF over GST control); in the experiment with SPDEF, 1.11 fold enrichment (6-mer frequency, TF over GST control); in the experiment with ETV7 it was 1.14 fold enrichment (6-mer frequency, TF over GST control); with ELF5 it was 1.07 fold enrichment (6-mer frequency, TF over GST control). Further, the binding signal in the experiment with ETV3 is 1.07 fold enrichment (6-mer frequency, TF over GST control); with ETV6, 1.07 fold enrichment (6-mer frequency, TF over GST control).
